Screening results as filed in PubChem BioAssay.
HT1080 IDH1KD tx – qHTS for induction of synthetic lethality in tumor cells producing 2HG: qHTS for the HT-1080-IDH1KD cell line; HT-1080 IDH1 knockdown viability, ATP luminescence, 48 h; Potency, µM (doses to about 46.1 µM), for the others: at the top dose activity, negative = toxicity, most hits filed as cytotoxic; actives 2% (n = 360,000); AID 686971, 2013;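 further: 0% = DMSO wells and -100% = cell-free medium wells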
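Assay cells: HT-1080 with IDH1 knockdown, 750 per well, RPMI/5% FBS. Exposure: 48 h at 37 °C following 2 h pre-incubation. Read: CellTiter-Glo luminescence; fitted concentration-response, curve class assigned.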
TDP1 cell CPT – qHTS for Inhibitors of human tyrosyl-DNA phosphodiesterase 1 (TDP1): qHTS in cells in presence of CPT; chicken DT40 Tdp1-/-;hTDP1 cells + 20 nM CPT, ATP luminescence, 48 h; Potency, µM (series often up to 46.2 µM), for inactives: at the top dose activity change, negative = growth inhibition, actives largely listed as inhibitors; actives 12% (n = 420,000); AID 686979, 2013; further: nearly all actives have a fitted effect of over 55% in size
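Cell growth measured by CellTiter-Glo luminescence after a minimum 48 h, 37 C compound exposure with 20 nM CPT in Tdp1-knockout DT40 cells stably expressing hTDP1, seeded 400/well; qHTS titration format.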
HT1080NT lethal – qHTS for induction of synthetic lethality in tumor cells producing 2HG: qHTS for the HT-1080-NT fibrosarcoma cell line | HT-1080-NT fibrosarcoma viability, CellTiter-Glo ATP luminescence, 48 h | actives 1.6% (n = 360,000) | Potency, µM (series often up to 46.1 µM), for the others: top-dose activity, negative = less viability, hits mostly cytotoxic | AID 686970, 2013;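 further: NT is the 2HG producing partner of a matched IDH1 knockdown line; 0% = DMSO-treated cells and -100% = media-only wells without cells; nearly all actives have a fitted effect of over 55% in size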
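HT-1080-NT; 750 cells/well; 5% FBS RPMI; 48 h compound, 37 degrees C; CellTiter-Glo luminescence; curve fitting and curve-class assignment.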
KB-3-1 tox – qHTS assay for MDR1-selective chemotherapeutics: Primary screen using the parental adenocarcinoma cell KB-3-1; KB-3-1 viability, CellTiter-Glo ATP luminescence, 72 h; Potency, µM (titrated, usually from 46.1 µM), usual class: cytotoxic; actives 1.4% (n = 400,000); further: nearly all actives have a fitted effect of over 60% in size
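Using CellTiter-Glo luminescence, growth of non-resistant KB-3-1 adenocarcinoma cells is assessed 72 h after pin-tool compound addition at 37 °C. Normalized responses across the concentration series yield fitted curves.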
KB-V1 MDR tox – qHTS assay for MDR1-selective chemotherapeutics: Primary screen using the drug-selected MDR subline cells KB-V1. KB-V1 MDR cells viability, CellTiter-Glo, 72 h. Potency, µM (titrated, usually from 46.1 µM), hits mostly cytotoxic. actives 3.4% (n = 400,000). AID 1347076, 2019; further: nearly all actives have a fitted effect of over 60% in size
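Compound-treated KB-V1 multidrug-resistant cells, 72 h, 37 degrees C; viability by CellTiter-Glo. Fitted qHTS curves give the values.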
DT40 TDP1 no CPT – qHTS for Inhibitors of human tyrosyl-DNA phosphodiesterase 1 (TDP1): qHTS in cells in absence of CPT; Potency, µM (series often up to 46.2 µM), inactives show at the top dose activity change, negative = growth inhibition, most hits filed as inhibitors; actives 15% (n = 420,000); DT40 Tdp1-/- hTDP1 cells, no CPT, ATP luminescence, 48 h; further: nearly all actives have a fitted effect of over 55% in size
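DT40 Tdp1-/-;hTDP1 cells, no CPT (DMSO vehicle only), 400 cells/well; compounds pin-transferred; ≥48 hr, 37 °C; CellTiter-Glo 30 min RT dark, luminescence read.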
Starred values were filed as active, the others as inactive; i = inactive; ? = inconclusive; / = no result shown; [ ] = dose if it differs, or a comment. Only some compounds are listed: those with a hit (about 19% of all), similar ones and a draw of the others. The call rests on the fitted dose curve; in most records, active means well fitted curve in the direction sought with a large enough effect; inconclusive means small, poorly fitted or top-dose-only effect, or another doubt; inactive means no such curve, though single readings can be large; an effect the other way counts as inactive or inconclusive. Unless noted, on the % scale 0 is the no-effect control and ±100 the full control effect; potency means the concentration at half of the fitted maximal effect.

SMILES	HT1080 IDH1KD tx	TDP1 cell CPT	HT1080NT lethal	KB-3-1 tox	KB-V1 MDR tox	DT40 TDP1 no CPT
CSc1cccc(NC(=O)c2[nH]c(C)c(C(C)=O)c2C)c1	0.7%	?	-0.8%	i	i	?
CC(=O)Oc1cccc2c1C(=O)C1CC=CC(OC(C)=O)C1C2=O (stereo not given)	-12.3%	?	-6.0%	i	i	23.1µM*
CCNC(=O)COc1cccc(C(=O)NCc2ccccc2)c1	7.1%	-2.7%	1.0%	i	i	-14.4%
CCn1c(NC(=S)Nc2ccccc2)nc2ccccc21	-14.1%	5.17µM*	?	i	i	4.61µM*
Clc1ccc(-c2nc(N3CCOCC3)nc3ccccc23)cc1	25.8%	?	6.2%	i	i	?
O=[N+]([O-])c1ccc(N=Nc2ccc(O)c3ccccc23)cc1	?	14.6µM*	25.9µM*	?	14.6µM*	2.59µM*
Cc1ccc(NNC(=O)c2sccc2Cl)c(C)c1	-18.8%	?	-8.9%	/	/	?
COc1ccc(C(NC(=O)C(C)C)c2ccc3cccnc3c2O)cc1 (stereo not given)	?	0.731µM*	1.64µM*	i	?	0.461µM*
Cc1cccc(/C=N/NC(=O)c2cccc(Cl)c2)n1	-18.5%	?	-3.4%	i	i	16.4µM*
Cc1cccc(NC(=O)C(=O)NCCc2csc(-c3ccc(F)cc3)n2)c1C	/	?	/	i	i	?
CCN(Cc1ccccc1)C(=O)Cn1c(=O)n(-c2ccccc2)c(=O)c2c1c1cc(C)ccc1n2C	/	9.2µM*	/	i	i	3.66µM*
CCOc1ccc(OCc2ccc(C(=O)NC(C)C)o2)cc1	-3.8%	?	0.1%	i	i	?
COc1cccc2cc(-c3nc(Nc4cccc(C)c4)sc3C)c(=O)oc12	/	?	/	i	i	?
CC(=O)N(C)c1ccc(OCC(O)Cn2c(C)nc3ccccc32)cc1 (stereo not given)	-21.1%	5.8µM*	-0.2%	?	i	6.51µM*
CN1CCN(C(=O)/C(=C/c2cn(S(=O)(=O)N(C)C)c3ccccc23)NC(=O)c2ccccc2F)CC1	1.0%	-25.3%	9.3%	i	i	?
O=C(O)CN1C(=O)NC2(CCCc3ccccc32)C1=O (stereo not given)	4.3%	15.9%	-0.1%	i	?	-12.7%
CCc1ccccc1NC(=O)CSc1nc2cc(C(=O)NCC3CCCO3)ccc2c(=O)n1CC1CCCO1 (stereo not given)	0.2%	?	-1.2%	i	i	?
CC(=O)c1ccc(NC(=O)/C=C/c2ccc(C)o2)cc1	/	14.6µM*	/	i	?	?
CC(CN1CCCCC1)NC(=O)c1scnc1-c1ccccc1 (stereo not given)	3.6%	-9.1%	17.5%	i	i	-3.8%
Fc1cccc(CCN2C(=S)NC[C@@H]2Cc2ccccc2)c1	6.3%	20.6µM*	2.3%	i	i	?
Cn1c(-c2cccc(Br)c2)n[nH]c1=O	8.8%	-11.7%	14.0%	i	i	-7.5%
CCC(=O)Nc1ccc2c(c1)OC[C@@H](C)N(Cc1cccc(F)c1)C[C@@H](C)[C@@H](OC)CN(C)C2=O	9.0%	?	5.3%	i	?	23.1µM*
CC1CCCN(S(=O)(=O)c2ccc(C(=O)Nc3nnc(-c4ccccc4Cl)o3)cc2)C1 (stereo not given)	?	2.91µM*	-7.9%	7.31µM*	?	6.51µM*
CCN(CC)S(=O)(=O)c1ccc2oc(C(=O)NC3CC3)c(C)c2c1	-0.4%	-21.7%	2.1%	i	?	10.3µM*
COc1cc(CN2CC(=O)N(c3cccc(Cl)c3C)C2=S)cc(OC)c1OC	-14.0%	23.1µM*	-11.4%	?	i	?
SMILES	HT1080 IDH1KD tx	TDP1 cell CPT	HT1080NT lethal	KB-3-1 tox	KB-V1 MDR tox	DT40 TDP1 no CPT
Cc1cc2ccc3ccccc3c2cc1CN(C)C	18.4µM*	?	32.6µM*	i	i	?
O=C(c1cccc(F)c1)N1CCN(c2cc(N3CCCCC3)c(F)cc2[N+](=O)[O-])CC1	2.4%	18.4µM*	0.0%[9.24 µM]	?	18.4µM*	18.4µM*
O=C(c1ccco1)N1CCN(C2c3ccccc3-c3ccccc32)CC1	?	?	-24.0%	i	i	?
O=C(c1ccc2c(c1)N(Cc1ccc(F)cc1)C(=O)c1ccccc1S2(=O)=O)N1CCN(Cc2ccccc2)CC1	/	11.6µM*	/	i	?	8.2µM*
COc1ccc(NC(=O)c2sc3nc4n(c(=O)c3c2C)CCC4)cc1Cl	/	-18.0%	/	i	i	-20.2%
CCCN1CNc2c(c(=O)[nH]c(=S)n2CCc2cccc(OC)c2OC)C1	12.8%	-14.6%	2.3%	/	/	-29.0%
CC12CCC(C(S(=O)(=O)Nc3ccccc3)C1=O)C2(C)C (stereo not given)	2.8%	-8.2%	2.6%	i	i	-14.4%
Cc1nc(N2CCN(Cc3ccccc3)CC2)nc2c1C(=O)CCC2	-1.8%	23.1µM*	-1.9%	?	18.4µM*	16.4µM*
O=C(NC(c1ccco1)c1cc(Cl)c2cccnc2c1O)c1ccc(Cl)cc1 (stereo not given)	/	/	/	i	i	/
Cc1ccc(C2NC(=O)CCC2[N+](=O)[O-])cc1 (stereo not given)	0.0%	18.4µM*	21.0%	i	i	?
Cc1c(C(=O)NCc2ccc3c(c2)OCO3)oc2ccc(S(=O)(=O)N3CCC(C)CC3)cc12	-25.2%	14.6µM*	-3.4%	i	i	14.6µM*
Cc1cc(=O)oc2cc(OCC(=O)N3c4ccccc4CC3C)ccc12 (stereo not given)	2.59µM*	4.11µM*	2.59µM*	2.91µM*	2.59µM*	2.31µM*
